Bioassay records: PubChem BioAssay, several laboratories
A selection: hits, their analogues and other compounds. The true share with any hit is near 3.1%.
GDH-TPI counter-1 = inhibits GDH-TPI coupling enzymes, artifact for Mtb FBA screen. GDH-TPI coupled enzyme counterscreen, NADH absorbance. inhibition, % at 4.8 µM. actives 1.2% (n = 360,000); in the data active = inhibition above about 30%;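 note: 0% = DMSO wells and 100% = wells lacking the enzyme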
FadD28 FP inh = inhibitors of Mycobacterium tuberculosis FadD28 bisubstrate binding | FadD28 bisubstrate probe binding, fluorescence polarization | inhibition, % at 12.5 µM | actives 0.22% (n = 360,000) | AID 588549; in the data active = inhibition above about 8.5%, passing the limit was not always enough
Mtb BioA inh = BioA (M. tuberculosis) enzyme inhibition | purified M. tuberculosis BioA enzyme, plate reader | inhibition, % at 9.99 µM | actives 0.096% (n = 360,000); in the data active = inhibition above about 40%
3CLpro inhibitor = SARS-CoV 3CLpro protease inhibition; inhibition, % at 6 µM; actives 0.14% (n = 290,000); AID 1706; recombinant SARS-CoV 3CLpro, quenched FRET peptide cleavage; in the data active = inhibition above about 12%
Mtb FBA inh = inhibitors of M. tuberculosis fructose-bisphosphate aldolase | P9WQA3 | purified M. tuberculosis FBA, fluorescence read-out | inhibition, % at 1 µM | actives 2.3% (n = 360,000) | AID 588726;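 note: 0% = vehicle and 100% = reference inhibitor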
Target sequence (P9WQA3 whole entry, looked up): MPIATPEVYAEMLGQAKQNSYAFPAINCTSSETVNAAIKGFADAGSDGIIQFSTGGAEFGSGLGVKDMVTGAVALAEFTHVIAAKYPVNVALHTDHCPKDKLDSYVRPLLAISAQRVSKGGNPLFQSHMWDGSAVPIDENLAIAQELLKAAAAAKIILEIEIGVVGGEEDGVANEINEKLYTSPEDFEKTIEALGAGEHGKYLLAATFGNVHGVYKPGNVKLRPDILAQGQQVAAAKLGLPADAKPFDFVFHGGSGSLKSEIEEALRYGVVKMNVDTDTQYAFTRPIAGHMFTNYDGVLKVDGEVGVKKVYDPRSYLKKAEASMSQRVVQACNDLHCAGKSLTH
Mtb FBA inh conf = Mtb FBA inhibition, confirmed; actives 78% (n = 5,600); AID 651616; shares compounds with Mtb FBA inh; purified M. tuberculosis FBA, fluorescence read-out; inhibition, % at 1 µM;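 note: 0% = vehicle wells and 100% = reference inhibitor wells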
GDH-TPI counter-2 = GDH-TPI inhibition counter-screen for FBA inhibitors; shares compounds with Mtb FBA inh; GDH-TPI coupled enzyme counterscreen, fluorescence; inhibition, % at 1 µM; actives 81% (n = 5,600); in the data active = inhibition above about 10%
Active calls of the source: *. Cut-off read from the data, not from the text of the source, unless noted: active = inhibition above about 27%; inactive = the rest.

How did COC(=O)c1c(C(=O)c2ccc(Br)cc2)n(C)c2ccccc12 do in these assays?
GDH-TPI counter-1: 7.3; FadD28 FP inh: -0.6; Mtb BioA inh: 0.2; Mtb FBA inh: 2.1

How did CC(=O)n1cc(/C=N/NC(=O)c2ccccc2O)c2ccccc21 do in these assays?
GDH-TPI counter-1: 16.9; FadD28 FP inh: -12.5; 3CLpro inhibitor: -5.7; Mtb FBA inh: -1.9

Results for COc1ccccc1C1CN(c2ccccc2)N=C1c1cccs1 (configuration not stated) ?
GDH-TPI counter-1: 6.6; FadD28 FP inh: -3.0; Mtb BioA inh: -0.3; 3CLpro inhibitor: -1.6; Mtb FBA inh: 84.7*; Mtb FBA inh conf: 4.3; GDH-TPI counter-2: -4.5

What do the screens show for `O=C(CCN1CCCCC1)NCC[C@H]1CC[C@@H](NC(=O)C2CC2)[C@H](CO)O1`?
Mtb BioA inh: 0.0

What do the screens show for `O=C(Nc1ccccc1F)N[C@H]1CC[C@H](CCNC(=O)C2CCC2)O[C@@H]1CO`?
Mtb BioA inh: 2.0

Results for COc1ccc(CNC(=O)C[C@H]2CC[C@@H]3[C@@H](COc4ccc(NC(C)=O)cc4C(=O)N3C)O2)cc1 ?
Mtb BioA inh: 13.8

How did Cc1c(C)c2ccc(OCC(=O)N(C)C3CCS(=O)(=O)C3)c(C)c2oc1=O (configuration not stated) do in these assays?
GDH-TPI counter-1: 8.3; FadD28 FP inh: 0.6; Mtb BioA inh: 10.8; 3CLpro inhibitor: -4.1; Mtb FBA inh: 89.0*; Mtb FBA inh conf: 71.1*; GDH-TPI counter-2: 64.5*

What do the screens show for `CCN(C(=O)COC(=O)c1cc2ccccc2cc1OC)c1c(N)n(Cc2ccccc2)c(=O)[nH]c1=O`?
GDH-TPI counter-1: -3.5; FadD28 FP inh: -3.7; Mtb BioA inh: 1.5; Mtb FBA inh: 38.8*; Mtb FBA inh conf: 101.9*; GDH-TPI counter-2: 69.8*

Results for CCCCOc1ncnc2c1[nH]c1ccc(F)cc12 ?
GDH-TPI counter-1: -1.9; FadD28 FP inh: -4.5; Mtb BioA inh: -0.1; 3CLpro inhibitor: -8.5; Mtb FBA inh: 32.5*; Mtb FBA inh conf: 189.5*; GDH-TPI counter-2: 159.9*

How did CNc1oc(-c2ccc(C)cc2)nc1P(=O)(c1ccccc1)c1ccccc1 do in these assays?
GDH-TPI counter-1: 17.2; FadD28 FP inh: -2.4; 3CLpro inhibitor: 4.9; Mtb FBA inh: -1.5

Results for S=C(N/N=C/c1cccs1)NC1CC2CCC1C2 (configuration not stated) ?
GDH-TPI counter-1: 20.7; FadD28 FP inh: 1.5; Mtb BioA inh: -1.6; 3CLpro inhibitor: 2.2; Mtb FBA inh: -2.1

Results for O=C(CSc1nc2ccccc2c(=O)[nH]1)Nc1ccccc1N1CCOCC1 ?
GDH-TPI counter-1: 6.3; FadD28 FP inh: -3.2; 3CLpro inhibitor: -4.6; Mtb FBA inh: 33.3*; Mtb FBA inh conf: 96.9*; GDH-TPI counter-2: 77.5*

How did O=C(C[C@@H]1CC[C@H]2[C@@H](COC[C@@H](O)CN2C(=O)c2ccc(F)cc2)O1)Nc1ccc(-c2ccccc2)cc1 do in these assays?
Mtb BioA inh: 2.1

How did CCCOc1ccc(-c2cn3ccccc3n2)cc1[N+](=O)[O-] do in these assays?
GDH-TPI counter-1: 13.6; FadD28 FP inh: -1.6; 3CLpro inhibitor: 0.4; Mtb FBA inh: 3.8

What do the screens show for `COc1cc2oc(=O)ccc2cc1[C@H](O)[C@@H](O)C(C)(C)O`?
GDH-TPI counter-1: 26.4; FadD28 FP inh: -0.7; Mtb BioA inh: -0.9; Mtb FBA inh: 48.8*; Mtb FBA inh conf: 47.4*; GDH-TPI counter-2: 31.9*

How did COc1ccc(NC(=O)Nc2ccc3c(c2)C(=O)N([C@@H](C)CO)C[C@@H](C)[C@@H](CN(C)C(=O)CCCN(C)C)OCCCC[C@H](C)O3)cc1 do in these assays?
Mtb BioA inh: -3.8

What do the screens show for `COCC#Cc1cnc2c(c1)C(=O)N([C@H](C)CO)C[C@H](C)[C@H](CN(C)C(=O)C1CCCCC1)O2`?
Mtb BioA inh: -1.7

What do the screens show for `CNc1ccccc1C(=O)OCC(=O)N(CCOC)c1c(N)n(CC(C)C)c(=O)[nH]c1=O`?
GDH-TPI counter-1: 10.4; FadD28 FP inh: -0.3; Mtb BioA inh: -1.8; Mtb FBA inh: 92.4*; Mtb FBA inh conf: active; GDH-TPI counter-2: active

What do the screens show for `CCOc1ccc2oc(C(=O)OCC(=O)N3CCCC(C)C3)c(C)c2c1` (configuration not stated)?
GDH-TPI counter-1: 3.8; FadD28 FP inh: -1.9; Mtb BioA inh: -1.4; Mtb FBA inh: 48.5*; Mtb FBA inh conf: 94.8*; GDH-TPI counter-2: 78.2*

How did Cc1ccc(S(=O)(=O)Nc2cccc3c2O[C@@H](CN(C)C)[C@@H](C)CN([C@H](C)CO)C3=O)cc1 do in these assays?
Mtb BioA inh: 0.0

Results for C[C@H](CO)N1C[C@H](C)[C@@H](CN(C)C(=O)C2CCCCC2)Oc2ncc(C#CC(C)(C)O)cc2C1=O ?
Mtb BioA inh: 0.8

Results for COc1cc2oc(=O)ccc2cc1[C@@H](O)[C@@H]1OC(C)(C)OC1(C)C ?
GDH-TPI counter-1: 12.8; FadD28 FP inh: -1.8; Mtb BioA inh: -0.8; Mtb FBA inh: 29.5*; Mtb FBA inh conf: 79.2*; GDH-TPI counter-2: 40.1*

Results for CCCc1nc2ccc(C)cn2c1Cc1cccc(Cl)c1 ?
FadD28 FP inh: -7.1; Mtb BioA inh: 0.2; Mtb FBA inh: 27.2*; Mtb FBA inh conf: active; GDH-TPI counter-2: 167.8*

How did Cn1ccc2c(-c3ccc(C(F)(F)F)cc3)cc3c(c21)C1CCC3O1 (configuration not stated) do in these assays?
FadD28 FP inh: -0.1; Mtb BioA inh: 0.0; Mtb FBA inh: 92.9*; Mtb FBA inh conf: 98.3*; GDH-TPI counter-2: 69.0*

Results for O=C(O)CCN1C(=O)c2ccc(NC(=O)Cc3ccc(Cl)cc3)cc2C1=O ?
GDH-TPI counter-1: 6.0; FadD28 FP inh: -3.4; 3CLpro inhibitor: -3.0; Mtb FBA inh: 31.4*; Mtb FBA inh conf: 167.0*; GDH-TPI counter-2: 153.7*

How did Cc1ccc2nc(-c3ccc(C#N)cc3)c(Cc3ccccc3C(F)(F)F)n2c1 do in these assays?
FadD28 FP inh: -4.2; Mtb BioA inh: -0.9; Mtb FBA inh: 78.5*; Mtb FBA inh conf: 29.4*; GDH-TPI counter-2: 26.7*

How did COc1cc(/C=N/NC(=O)CSCc2ccc([N+](=O)[O-])cc2)cc(OC)c1OC do in these assays?
GDH-TPI counter-1: -2.5; FadD28 FP inh: -5.1; Mtb BioA inh: -0.5; 3CLpro inhibitor: 7.3; Mtb FBA inh: -9.3

Results for O=C(N/N=C/c1ccc(O)c(Br)c1)c1cc2c(ccc3ccccc32)o1 ?
GDH-TPI counter-1: 26.8; FadD28 FP inh: -2.0; Mtb BioA inh: 1.0; 3CLpro inhibitor: 0.9; Mtb FBA inh: -0.3

How did OC1CNc2c(ccc3ccccc23)C1 (configuration not stated) do in these assays?
GDH-TPI counter-1: 6.9; FadD28 FP inh: -2.2; Mtb FBA inh: 101.2*; Mtb FBA inh conf: 175.1*; GDH-TPI counter-2: 153.6*

Results for COCCCNC(=S)NCCCNc1nc2cc(C)cc(C)c2cc1C#N ?
GDH-TPI counter-1: 0.0; FadD28 FP inh: -4.3; 3CLpro inhibitor: 1.1; Mtb FBA inh: 47.3*; Mtb FBA inh conf: 6.1; GDH-TPI counter-2: -7.1
